This is a sample that favours compounds with a hit; in the whole collection about 4.4% have one here.
tim10-1 inh: growth inhibitors of tim10-1 mutant yeast; S. cerevisiae tim10-1 ts strain growth, BacTiter-Glo, 24 h; inhibition, % at 20 µM; hit rate 2.2% among 330,000;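 active = inhibition of at least 40%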;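 also: mutant grown at 25 °C; 0% = DMSO wells with yeast and 100% = wells holding no yeast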
SKKanGAS inh: SKKanGAS growth inhibition; inhibition, % at 7.5 µM; S. pyogenes SKKanGAS, kanamycin growth, BacTiter-Glo, 6 h; AID 1662; hit rate 1.3% among 300,000;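 active = mean replicate score, as percent of positive control median, at least 50; inconclusive = mean below 50 but one replicate at or above 50; inactive = mean and every replicate below 50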;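 also: strain carries kanamycin resistance gene driven by streptokinase promoter and grows in 40 µg/ml kanamycin; loss of luminescence reflects streptokinase promoter inhibition or plain growth inhibition; 0% = median of DMSO wells and 100% = positive control at its reference dose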
TIM10 inh: TIM10 yeast growth inhibition; S. cerevisiae TIM10 strain growth, BacTiter-Glo luminescence, 24 h; inhibition, % at 10 µM; hit rate 1.4% among 330,000; AID 463195;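 active = inhibition of 40% or more at the single tested concentration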;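 also: wild-type TIM10 isogenic control strain grown at permissive 25 °C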
PfHsp90 set2: inhibits growth of yeast expressing Plasmodium falciparum Hsp90 | S. cerevisiae expressing PfHsp90, BacTiter-Glo ATP, 48 h; yeast lacking PDR1 and PDR3 efflux regulators | inhibition, % at 9.4 µM | hit rate 0.32% among 310,000 | AID 504621;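 active = every replicate shows inhibition above about 80%, whatever the replicate mean, limit read from the data; inconclusive = mean inhibition reaches the set limit but some replicate falls short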;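 also: 0% = DMSO neutral controls and 100% = 20 µM radicicol positive controls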
tim23-1 inh: tim23-1 yeast growth inhibition; S. cerevisiae tim23-1 growth, BacTiter-Glo luminescence, 24 h; AID 463212; inhibition, % at 20 µM; hit rate 1.3% among 330,000;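 active = growth inhibition of the mutant yeast at or above 50%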;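 also: temperature-sensitive mutant grown at 25 °C; plate controls were DMSO-treated mutant yeast for no effect and medium wells lacking yeast for full effect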
TIM10 conf: TIM10 yeast growth inhibition, confirmed; shares compounds with TIM10 inh; S. cerevisiae tim10 strain growth, BacTiter-Glo luminescence, 24 h; inhibition, % at 10 µM; hit rate 63% among 4,600;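 active = inhibition of yeast growth at or above a set limit in either of two replicates at 10 µM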;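 also: this counterscreen used the strain with wild-type TIM10; 0% = yeast with DMSO and 100% = medium wells lacking yeast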
Starred values were filed as active, the others as inactive; ? = inconclusive; . = no result given.

SMILES	tim10-1 inh	SKKanGAS inh	TIM10 inh	PfHsp90 set2	tim23-1 inh	TIM10 conf
COCCNC(=O)/C(C#N)=C/c1ccc(OC(=O)c2cccs2)c(OC)c1	.	-9	.	-38	.	.
Cc1ccc(C)c(NC(=O)CN(C)C(=O)c2ccccc2OCc2c(C)noc2C)c1	11	.	4	6	12	.
COc1ccc(NC(=O)CN2C(=O)NC3(CCCc4ccccc43)C2=O)c(OC)c1 (stereo unspecified)	-13	.	1	-1	0	.
CC(=O)Nc1ccc(NC(=O)c2ccc([N+](=O)[O-])cc2Cl)cc1	-3	1	8	-20	-1	.
O=C(Nc1cccnc1)C1CCN(S(=O)(=O)c2ccc(Cl)cc2)CC1	-2	12	8	-22	3	.
O=C(N/N=C/c1ccc(Br)o1)c1ccc2c(c1)OCCO2	5	-2	56*	21	37	63*
CNc1nc(N)c([N+](=O)[O-])c(N2CCCCCC2)n1	27	4	7	-4	19	.
c1ccc(-c2nnc3sc(CN4CCc5ccccc54)cn23)cc1	12	9	42*	9	47	22
O=C(NC(=S)NNC(=O)c1ccco1)c1ccc(F)cc1	39	45	-4	-26	-16	.
CC(C)CN(C(=O)C1CCCO1)c1c(N)n(CC(C)C)c(=O)[nH]c1=O (stereo unspecified)	0	.	14	-17	10	.
O=C(CNc1ccc(F)cc1)N/N=C/c1c(O)ccc2ccccc12	-8	96*	44*	-3	39	42*
O=C1NC(=O)C(=Cc2ccccc2[N+](=O)[O-])S1	.	.	.	-16	.	.
Cc1cc(C)c2c(CN3CCCCC3)cc(=O)oc2c1	11	0	4	-25	6	.
CN(C)CCN(C(=O)C1=COCCO1)c1nc2ccc(F)cc2s1	34	-1	64*	11	26	13
Cc1c(Cl)cccc1NC(=S)Nc1ccc(S(=O)(=O)Nc2ncccn2)cc1	-3	.	0	-6	19	.
CC(OC(=O)C1CCN(S(=O)(=O)c2ccc(C(C)(C)C)cc2)CC1)C(=O)N(C)C1CCCCC1 (stereo unspecified)	.	.	.	6	.	.
CCOC(=O)c1c(N)sc2c(OCC)c(Br)ccc12	30	-5	41*	25	47	23
CCN(CC)S(=O)(=O)c1ccc(/C=C/C(=O)Nc2cccc(F)c2)cc1	39	5	59*	-4	28	-13
COc1ccc2nc(NC(=O)c3ccccc3C(=O)O)sc2c1	5	-1	-24	2	10	.
COc1ccc(NC(=O)c2sc3nc(C)nc(N4CCN(c5ccccn5)CC4)c3c2C)cc1Cl	27	1	20	-8	9	.
COc1cccc(/C=N/NC(=S)NC2CC3CCC2C3)c1OC (stereo unspecified)	-12	3	17	-9	4	.
CSc1ncccc1C(=O)N(C)CC(=O)Nc1cccc(F)c1	9	-4	1	18	15	.
CCNC(=S)NNC(=O)c1cc(CC(C)C)nc2ccccc12	33	2	16	8	13	.
CC(C)(C)S(=O)N1Cc2cc(=O)n(Cc3ccccc3)c(CCO)c2[C@H]1CCO (stereo partly specified)	.	.	.	-19	.	.
COc1ccc(CN2CCC(Oc3cc(C(=O)NC4CC4)ccc3OC)CC2)c(O)c1	-10	-2	83*	2	0	0
SMILES	tim10-1 inh	SKKanGAS inh	TIM10 inh	PfHsp90 set2	tim23-1 inh	TIM10 conf
CCCc1ccc(Oc2cn[nH]c2-c2ccc(O)cc2O)cc1	4	.	44*	?	-36	72*
c1ccc(-c2nc3cnccn3c2Nc2ccc3c(c2)OCCO3)cc1	34	5	44*	21	35	12
Fc1ccc2nc(Nc3ccccc3)sc2c1	30	-1	43*	-23	24	30
COc1ccc(CNCCCC(=O)Nc2c(Cl)ccc(C)c2Cl)cc1OC	9	6	-9	1	5	.
Cc1[nH]c2ccccc2c1C(=O)/C=C\c1ccccc1Cl	30	-10	43*	9	47	12
CC(=O)c1ccc(N2C(=O)CC(N3CCN(S(=O)(=O)c4cc(C)ccc4C)CC3)C2=O)cc1 (stereo unspecified)	16	.	8	-1	16	.
CN(CC(=O)Nc1ccccc1Cl)C(=O)Cn1cc(C(F)(F)F)ccc1=O	0	.	4	7	11	.
O=C(NC(=S)NC12CC3CC(CC(C3)C1)C2)c1ccc(F)cc1	20	.	44*	.	47	48*
Cc1cc(=O)c2cc(Br)ccc2[nH]1	-3	-2	-1	.	-2	.
Nc1nnc(SCCCC(=O)c2ccc(Br)cc2)s1	11	-2	40*	10	6	-2
c1ccc(COC2COC3C(OCc4ccccc4)COC23)cc1 (stereo unspecified)	.	.	.	22	.	.
N=c1oc2ccc3ccccc3c2cc1C(N)=S	20	-10	42*	14	42	39*
CCCCCC(=O)Nc1ccc(-c2csc(N)n2)cc1	-5	7	43*	.	7	12
Cc1cc(NC(=O)C(C)SCC(=O)OCc2ccc(Cl)cc2Cl)no1 (stereo unspecified)	13	.	14	-12	37	.
N/C(=N\OC(=O)c1ccccc1)c1ccccn1	24	3	18	34	33	.
COC(=O)c1ccc(NC(=S)NC2CCc3ccccc32)cc1 (stereo unspecified)	34	14	47*	13	11	31*
Cc1ccc(NC(=O)C2CCN(c3cnccn3)CC2)cc1	-11	16	-6	-23	-4	.
Cc1oc(-c2ccc(Cl)cc2)nc1CS(=O)CC(=O)NC1CCCCCC1 (stereo unspecified)	33	0	29	13	31	.
Cc1ccc(O)c(-c2cc(-c3ccccc3[N+](=O)[O-])[nH]n2)c1	28	2	42*	0	47	4
CC(C)OCCCNC(=O)c1cccc2c1C(=O)c1ccc(Cl)cc1S2(=O)=O	17	.	3	.	16	.
O=C(/C=C/c1cc(Br)ccc1O)c1ccco1	-130	-14	66*	101*	-86	80*
O=C(N/N=C/c1ccc([N+](=O)[O-])cc1)c1cc(C2CC2)[nH]n1	36	7	51*	-16	23	56*
CC(C)CCOP(=O)(c1ccc(N(C)C)cc1)C(O)c1ccc(C(C)C)cc1 (stereo unspecified)	30	0	40	-45	24	36*
Cc1ccc(N/N=C(\C#N)C(N)=S)cc1C	38	-3	42*	-22	30	26
Cc1ccc(S(=O)(=O)N2CCN(C(=O)COC(=O)c3ccc(Cl)c(S(N)(=O)=O)c3)CC2)c(C)c1	.	.	.	10	.	.
O=C(Nc1ccc(S(=O)(=O)N2CCCCCC2)cc1)c1ccco1	34	-7	48*	.	46	23

Assay outcomes from PubChem BioAssay.
